Measured values published in PubChem BioAssay.
Measured potencies and affinities stand elsewhere. Results filed as inconclusive are left out. Calls of active or inactive are those of the source. Unless noted, how the calls were made is not given here.

Columns and labels:
[1] = RMG-1 ovarian cancer cell viability loss – cherry-pick, dose response (AID 687029;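 active means signal drop whose fitted half-maximal concentration is at most twice the top valid dose, in every test run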;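 further: cells exposed to compound for 96 hours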)
[2] = IOSE-T80 viability loss, PAX8-independent line – cell-based, cherry-pick, selectivity assay for PAX8 inhibitor project, dose response (AID 687032;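 active means fitted half-maximal concentration for viability loss no higher than twice the top valid dose, in every repeat run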;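 further: cells exposed to compound for 96 h before reading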)
[3] = CMV-driven luciferase expression suppression in HEK293 – cell-based, luminescence, dry powder, counter-screen for Pax8 inhibitor project, dose response (AID 743020;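 active means signal-lowering compounds whose fitted half-maximal concentration is at or below twice the top tested dose in every run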;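 further: HEK293 cells stably expressing the CMV luciferase reporter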)
[4] = general cell-killing toxicity readout – plate reader, dry powder samples, cytotoxicity control for PAX8 inhibitor project, dose response (AID 743021)
[5] = toxicity toward immortalized ovarian surface epithelium – cell-based, plate reader, dry powder samples, cytotoxicity control for PAX8 inhibitor project, dose response (AID 743045);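 further: more negative values mean more cell killing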
[6] = A2780 cell killing – plate reader, dry powder samples, cytotoxicity control, dose response (AID 743046)
[7] = OVCAR8 cell viability loss – plate reader, dry powder samples, PAX8 project, dose response (AID 743197)

Measured: outcome

COc1ccc(S(=O)(=O)Nc2ccc3c(c2)C(=O)N([C@H](C)CO)C[C@@H](C)[C@@H](CN(C)Cc2ccc(C(F)(F)F)cc2)OCCCC[C@@H](C)O3)cc1
inactive: [1] | [2] | [3] | [4] | [5]

C[C@@H]1CCCCO[C@@H](CN(C)Cc2ccc(C(F)(F)F)cc2)[C@H](C)CN([C@H](C)CO)C(=O)c2cc(NS(=O)(=O)c3ccc(F)cc3)ccc2O1
inactive: [1] | [2] | [3] | [4] | [5]

O=C(c1ccccc1F)N1CC(=O)N2[C@@H](CO)[C@@H](c3ccc(C#Cc4ccc(F)cc4)cc3)[C@@H]2C1
inactive: [1] | [2] | [3] | [4] | [5] | [6]

C[C@H]1CCCCO[C@H](CN(C)Cc2ccc(C(F)(F)F)cc2)[C@@H](C)CN([C@@H](C)CO)C(=O)c2cc(NC(=O)Cc3ccccc3)ccc2O1
inactive: [1] | [2] | [3] | [4] | [5] | [6]

O=C1CN(S(=O)(=O)Cc2ccccc2)C[C@@H]2[C@@H](c3ccc(C#CCC4CCCC4)cc3)[C@@H](CO)N12
inactive: [1] | [2] | [3] | [4] | [5]

C[C@@H]1CCCCO[C@@H](CN(C)Cc2ccc3c(c2)OCO3)[C@@H](C)CN([C@@H](C)CO)C(=O)c2cc(NC(=O)Nc3ccc(C(F)(F)F)cc3)ccc2O1
inactive: [1] | [2] | [3] | [4] | [5] | [6]

O=S(=O)(Nc1cccc2cccnc12)c1ccccc1
inactive: [1] | [2] | [3] | [4] | [5] | [6]

COc1ccc2c3c(n(C)c2c1)[C@H](CO)N(C(=O)Nc1ccc(F)cc1)CC31CCN(C(=O)c2ccc3c(c2)OCO3)CC1
inactive: [1] | [2] | [3] | [4] | [5]

C[C@@H]1CN([C@@H](C)CO)C(=O)Cc2cc(NS(=O)(=O)c3ccc(F)cc3)ccc2O[C@H]1CN(C)Cc1ccc(Cl)c(Cl)c1
inactive: [1] | [2] | [3] | [4] | [5]

C[C@@H]1CCCCO[C@H](CN(C)Cc2ccc(C(F)(F)F)cc2)[C@H](C)CN([C@@H](C)CO)C(=O)c2cc(NC(=O)Nc3ccc4c(c3)OCO4)ccc2O1
inactive: [1] | [2] | [3] | [4] | [5]

COc1cccc(-c2ccc3c(c2)[C@H]2[C@H](CCN2S(=O)(=O)c2ccccc2OC)[C@@H](CO)N3C)c1
inactive: [1] | [2] | [3] | [4] | [5] | [6]

C[C@@H]1CN([C@H](C)CO)C(=O)c2cc(NC(=O)CCC(F)(F)F)ccc2O[C@@H](C)CCCCO[C@@H]1CN(C)Cc1ccc(Cl)c(Cl)c1
inactive: [1] | [2] | [3] | [4] | [5]

COc1ccc(S(=O)(=O)Nc2ccc3c(c2)C(=O)N([C@H](C)CO)C[C@H](C)[C@@H](CN(C)S(=O)(=O)c2ccc(F)cc2)OCCCC[C@H](C)O3)cc1
inactive: [1] | [2] | [3] | [4] | [5]

C[C@@H]1CCCCO[C@H](CN(C)Cc2ccc(C(F)(F)F)cc2)[C@@H](C)CN([C@@H](C)CO)C(=O)c2cc(NS(=O)(=O)c3ccc(F)cc3)ccc2O1
inactive: [1] | [2] | [3] | [4] | [5]

C[C@@H]1CN([C@@H](C)CO)C(=O)c2cc(NC(=O)Nc3ccc(C(F)(F)F)cc3)ccc2O[C@H]1CN(C)C(=O)Nc1ccc(C(F)(F)F)cc1
inactive: [1] | [2] | [3] | [4] | [5] | [6]

O=C1CN(S(=O)(=O)Cc2ccccc2)C[C@@H]2[C@H](c3ccc(C#Cc4ccc(F)cc4)cc3)[C@H](CO)N12
inactive: [1] | [2] | [3] | [4] | [5] | [7]

O=C(Nc1cccc(F)c1)N1CCCCN2[C@@H](CO)[C@@H](c3ccc(-c4ccccc4F)cc3)[C@@H]2C1
inactive: [1] | [2] | [3] | [4] | [5] | [6] | [7]

O=C(C1CCCC1)N1CC[C@@H]2[C@H](CO)Nc3ccc(C4=CCCCC4)cc3[C@@H]21
inactive: [1] | [2] | [3] | [4] | [5] | [6]

C[C@H](CO)N1C[C@H](C)[C@@H](CN(C)Cc2ccccc2)Oc2ccc(NC(=O)Nc3ccc(C(F)(F)F)cc3)cc2CC1=O
inactive: [1] | [2] | [3] | [4] | [5] | [6] | [7]

C[C@H](CO)N1C[C@H](C)[C@H](CN(C)S(=O)(=O)c2ccc(Cl)cc2)OCc2ccccc2-c2c(n(C)c3ccccc23)C1=O
inactive: [1] | [2] | [3] | [4] | [5] | [6]

COc1ccccc1NC(=O)N1CCCCN2[C@@H](CO)[C@@H](c3ccc(-c4cccc(C)c4)cc3)[C@@H]2C1
inactive: [1] | [2] | [3] | [4] | [6]

C[C@@H]1CN([C@@H](C)CO)C(=O)c2cc(NC(=O)Nc3ccc(C(F)(F)F)cc3)ccc2O[C@@H](C)CCCCO[C@H]1CN(C)Cc1ccncc1
inactive: [1] | [2] | [3] | [4] | [5] | [6]

Cc1ccc(S(=O)(=O)Nc2ccc3c(c2)CC(=O)N([C@@H](C)CO)C[C@@H](C)[C@H](CN(C)Cc2ccc(Cl)c(Cl)c2)O3)cc1
inactive: [1] | [2] | [3] | [4] | [5] | [6] | [7]

O=C(NC1CCCCC1)N1C[C@@H]2N[C@H](C1)C2c1ccc(-c2ccc(F)cc2)cc1 (some centres undefined)
inactive: [1] | [2] | [3] | [4] | [6]

C[C@@H]1CN([C@@H](C)CO)C(=O)c2cc(NC(=O)Nc3ccc(C(F)(F)F)cc3)ccc2O[C@@H](C)CCCCO[C@H]1CN(C)Cc1ccc2c(c1)OCO2
inactive: [1] | [2] | [3] | [4] | [5] | [6]

C[C@H](CO)N1C[C@H](C)[C@H](CN(C)Cc2ccc(C(F)(F)F)cc2)OCCCC[C@H](C)Oc2ccc(NC(=O)Nc3ccc4c(c3)OCO4)cc2C1=O
inactive: [1] | [2] | [3] | [4] | [5] | [6] | [7]
